Test results: PubChem BioAssay (NCI)
This is part of a sample that, as a whole, favours compounds with a hit. Of some 83,000 tested, about 20% had one in any assay.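 Plates (96-well) were seeded with cells, treated with compound at one concentration, and incubated for 48 hours before percent growth was determined.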 Activity calls are given as the source filed them.

Tested on: U251 CNS
Test: NCI-60 one-dose screen, 48 h (100 = growth as untreated, 0 = no growth, -100 = all killed)
Conditions: 10 µM unless noted
Protocol: Growth inhibition of the U251 human tumor cell line is measured as a screen for anti-cancer activity. Cells are grown in 96 well plates and exposed to the test compound for 48 hours. Compounds are tested at a single concentration, which is 10^-5 M for most compounds. The reported endpoint is percent growth (GI% or GIPRCNT), where numbers from 0 - 100% represent growth inhibition, and numbers from -100% - 0 represent cell death. For example, a value of 40 represents 60% growth inhibition. A value of 0 means no net growth occurred over the course of the experiment. A value of -40 indicates 40% of cells at the beginning of the experiment died by the end of the experiment. A value of -100 means all cells are dead at the end of the experiment.
NCI-60 Human Tumor Cell Lines Screen was performed using the standard one-dose NCI protocol, which is described in more detail at https://dtp.cancer.gov/discovery_development/nci-60/default.htm.
Compounds with GIPRCNT values below 10 were considered active. Activity score was based on GIPRCNT using the following formula: […]
Score is 0 for GIPRCNT values of 100 or above, 50 for GIPRCNT values of 0, and 100 for GIPRCNT values of -100.

Structure (SMILES) | growth
S=c1[nH]c2cc(Cl)ccc2o1 | 104% (inactive)
CN1CCN(Cc2ccc(NC(=O)c3cncc(C#Cc4cncc5[nH]ncc45)c3)cc2C(F)(F)F)CC1 | 25.1% (inactive)
Cn1cc(-c2nonc2-c2c[nH]c3ccccc23)c2ccccc21 | 12.4% (inactive)
COc1ccc(-c2cn(-c3ccc(Cl)cc3)c(SCC(=O)c3ccc([N+](=O)[O-])cc3)n2)cc1 | 60.6% (inactive)
O=C(/C=C/C12c3ccccc3C(c3ccccc31)C1C(=O)NC(=O)C12)c1ccc(F)cc1 (stereo not given) | -44.4% (active)
CCOC(=O)c1c2c(n3ccccc13)C(=O)c1ncccc1C2=O | 0.0106% (active)
COc1ccc2nc(SCC(=O)Nc3ccccc3C)[nH]c2c1 | 93.5% (inactive)
COc1cc2oc(-c3cccc(NC(=O)c4ccc5c(c4)OCO5)c3)cc(=O)c2c(OC)c1OC | 32.5% (inactive)
Cc1ccc(C)c(-n2c(-c3ccc(Br)cc3)csc2=NC(=O)c2ccccc2F)c1 | 46.4% (inactive)
COc1cc(-c2nc3ccc(C)cc3[nH]2)ccc1OCC(=O)N=Nc1c(O)[nH]c2ccc(Cl)cc12 | -41.6% (active)
N/C(=N\c1nc2ccccc2s1)NC(=NC1CCCCC1)NC1CCCCC1 | -56.2% (active)
O=c1ccc2nc(C(F)(F)F)nn(-c3ccccc3)c-2c1 | 69.7% (inactive)
Cc1nn(-c2ccccc2)c(N2CCCCC2)c1/C=N/NC(=O)Cn1c(=O)sc2ccccc21 | 73.4% (inactive)
CN1CCN(Cc2ccc(NC(=O)c3cncc(C#Cc4cnn5ccccc45)c3)cc2C(F)(F)F)CC1 | 7.18% (active)
C=CC1(C)C(O[Si](C)(C)C(C)(C)C)CC2C3OC(=O)NC31c1cccc3c1[C@H](C(=O)N3C)C2(C)C (stereo not given in full) | 67% (inactive)
Cc1[nH]c(C(=O)Nc2cccc(OC3CCNCC3)c2)c(Cl)c1Cl | 63.9% (inactive)
CN1C(=O)N(C)C2C1NC(=S)N2/N=C/C=C/c1ccccc1[N+](=O)[O-] (stereo not given) | 20.2% (inactive)
C=C(C)[C@@H]1CC[C@]2(CO)CC[C@]3(C)[C@H](CC[C@@H]4[C@@]5(C)CCC(NCCc6ccc(O)cc6)C(C)(C)[C@@H]5CC[C@]43C)[C@@H]12 (stereo not given in full) | -94.2% (active)
CCCCCn1sc(=O)n(Cc2ccc(CNC(=O)OCc3ccc4c(Cl)cc(Cl)c(O)c4n3)cc2)c1=O | 39.7% (inactive)
CC(/C=C1\SC(=S)N(CC(=O)NC(Cc2c[nH]c3ccccc23)C(=O)O)C1=O)=C\c1ccccc1 (stereo not given) | 105% (inactive)

Structure (SMILES) | growth
CCCCCCCCCCCCCCCCOC(=O)c1c(C)[nH]c(/C=C2\N=C(c3ccc[nH]3)C=C2OC)c1C | 41.7% (inactive)
Cc1ncc(C(=O)Nc2ccc(CN3CCN(C)CC3)c(C(F)(F)F)c2)cc1C#Cc1cnc(N)c2ccncc12 | -92.7% (active)
COc1ccc(C(C)=O)cc1S(N)(=O)=O | 98.6% (inactive)
COc1cc(C(=O)/C=C/c2ccc(N3CCN(C)CC3)cc2)cc(OC)c1OC | 99.5% (inactive)
COc1cc(/C=C2\CN(S(=O)(=O)c3ccc(C)cc3)C/C(=C\c3cc(CN4CCCCC4)c(O)c(OC)c3)C2=O)cc(CN2CCCCC2)c1O | -89.6% (active)
O=C(c1ccc(Cl)cc1Cl)N1c2ccccc2Sc2ccccc21 | 33.1% (inactive)
COc1ccc(-c2ccc(-c3ccc(C(=N)N)cn3)s2)cc1 | 15.3% (inactive)
CCOc1ccc(/C=N\N=C\c2ccc(OCC)cc2)cc1 | 74.4% (inactive)
CC[C@]12C=CCN3CC[C@@]4(c5ccc(OC)cc5N(C)[C@H]4[C@@](O)(C(=O)OC)[C@@H]1OC(=O)CCCN1CCOCC1)[C@@H]32 | 101% (inactive)
COc1ccc2nc3ccccc3c(NCc3ccccc3)c2c1 | 22.9% (inactive)
COc1cc(/C=C2\C(=O)N(c3c(Cl)cccc3Cl)c3ccccc32)cc(OC)c1OCCCCCCn1c2ccccc2c(=O)c2ccccc21 | 103% (inactive)
O=C1/C(=C/c2ccc(Br)cc2)COc2ccc(O)c(O)c21 | -72.4% (active)
O=C1NC(=Nc2ccc(O)cc2)S/C1=C\c1cccs1 | 25.2% (inactive)
Cc1cc(C)c(-c2c(O)c(Br)c(-c3c(C)cc(C)c(Br)c3C)c(O)c2Br)c(C)c1Br | 19.8% (inactive)
O=C(CN1C(=O)/C(=C/c2ccco2)SC1=S)NCCc1c[nH]c2ccc(F)cc12 | 103% (inactive)
COc1ccc(-c2cc(-c3ccc(OC)cc3)nc(NCCCNc3ccnc4cc(Cl)ccc34)n2)cc1 | 70.7% (inactive)
COc1ccc(/C=C/C(=O)c2cc3c(N)c(C(=O)Nc4ccccc4C)sc3nc2C)cc1 | 9.39% (active)
COc1ccc(NC(=O)c2ccc(C(=O)Nc3ccc(OC)cc3OC)cc2)c(OC)c1 | 46.3% (inactive)
CC1(C)OC(=O)C(=Cc2cccc(Br)c2)C(=O)O1 | 92.9% (inactive)
Cc1ncc(C(=O)Nc2ccc(CN3CCN(C)CC3)c(C(F)(F)F)c2)cc1C#Cc1cnc(N)c2cnccc12 | -20.7% (active)
